Reference: PubChem BioAssay AID2783 (National Center for Advancing Translational Sciences (NCATS), 2010)
Inconclusive results are not listed. Activity calls are given as the source filed them. Calls follow the shape of the dose curve; as a rule, active = well fitted inhibition curve with a large enough effect in the polarisation, with a control signal flat (not every such curve was filed as active); inconclusive = small, poorly fitted or top-dose-only effect, or effect the other way, or a change in a side signal; inactive = no such curve, though single readings can be large or run the other way; the % refers to the polarisation.

biological target: Menin (Homo sapiens) (UniProt O00255); assay: Confirmation of Inhibitors Targeting the Menin-MLL Interaction in MLL Related Leukemias: Competition With Fluorescein Labeled MLL-derived Peptide; details: Fluorescence polarization, fluorescein-MLL peptide displacement from menin; series mostly up to 100 µM
Source text: qHTS Assay for Inhibitors Targeting the Menin-MLL Interaction in MLL Related Leukemias
NIH Chemical Genomics Center [NCGC]
NIH Molecular Libraries Probe Centers Network [MLPCN]
Assay Submitter (PI): Jolanta Grembecka, Tomasz Cierpicki, University of Virginia
Translocations of the MLL (Mixed Lineage Leukemia) gene are frequently found in human leukemias affecting both children and adults. Fusion of MLL to one of more than 60 genes results in generation of oncogenic proteins upregulating Hox genes, which are vital to blood cell development. Patients harboring fusion of the MLL gene suffer from aggressive leukemias and respond poorly to available therapies. All of the oncogenic fusion proteins have a preserved N-terminal fragment of MLL that has been identified to interact with menin. It has been recently discovered that association with menin is critical to the leukemogenic activity of the MLL fusion oncoproteins. Selective targeting of the menin-MLL interaction could provide an attractive therapeutic approach to develop novel drugs for MLL-related leukemias. Small molecules blocking the menin-MLL interaction should reverse the oncogenic potential of MLL fusion proteins.
We have developed and optimized a fluorescence polarization-based assay for the identification of Menin-MLL inhibitors. The assay was run employing two different MLL-derived peptides. The present assay uses a 12 amino acid peptide labeled with fluorescein at its N-terminus. This peptide consists of the menin high affinity binding motif from MLL and is potently bound by menin. Another peptide with a mutated sequence, labeled with Texas Red, was used in parallel as a less stringent screen for inhibitors.
The present assay was run to confirm the activity of hits from the primary screen.
The Menin protein, the MLL-wild type (w.t.) derived peptide (N-terminal 12 amino acids), the MLL-derived peptide labeled with Texas Red and the MLL-w.t. peptide labeled with Fluorescein were kindly supplied by laboratory of Dr. Jolanta Grembecka, University of Virginia. All protein and peptide solutions were stored in single use aliquots at -80C. The Eu3+ Cyrptate-conjugated mouse monoclonal antibody anti-6 Histidine (Eu3+-AB) and the Streptavidin-XL665 conjugate (XL665) were purchased from Cisbio International (Bedford, MA). All antibody and XL665 conjugate solution stocks were stored in single use aliquots at -20C. The Buffer components for all assays were purchased from Sigma-Aldrich (St. Louis, MO) and Invitrogen (Carlsbad, CA).
1. FP reaction buffer: 50 mM Tris-HCl pH 7.5, 50 mM NaCl, 1mM DTT.
Before use, 0.05% BSA is added.
2. Menin protein, MLL-w.t. labeled with fluorescein, MLL-mutant peptide labeled with texas red.
Stored in singe use aliquots at -80C.
3. MLL-w.t. unlabeled peptide as positive control: 10 uM final in FP buffer.
1. Prepare Menin at 200 nM, MLL-w.t.-fluorescein at 25 nM, and MLL-mutant-texas red at 50 nM mixture in FP buffer.
2. Prepare Menin at 200 nM, MLL-w.t.-fluorescein at 25 nM, MLL-mutant-texas red at 50 nM, and 10 uM MLL-w.t. unlabeled mixture in FP buffer.
3. Prepare MLL-w.t.-fluorescein at 25 nM and MLL-mutant-texas red at 50 nM mixture in FP buffer.
3. Dispense 4 ul per well of reagent in step 1 in columns 2, 4 - 48 in a black 1536 well plate, dispense 4 ul per well of reagents from steps 2 and 3 in columns 1 and 3 respectively. Incubate plate at ambient for 15 minutes.
4. Transfer 23 nl per well of compound to plate and incubate at ambient for 1 hr.
5. Read fluorescence polarization for each label using the PerkinElmer Envision.
Envision protocol for fluorescein: FITC FP Dual Enh Mirror, Excitation filter 480, Emission filter (1) P-pol 535, Emission filter (2) S-pol 535
Envision protocol for texas red: FP Dual Enh Mirror, Excitation filter 555, Emission filter (1) P-pol 632, Emission filter (2) S-pol 632

Sequence of Menin (Homo sapiens) (O00255 whole entry, looked up): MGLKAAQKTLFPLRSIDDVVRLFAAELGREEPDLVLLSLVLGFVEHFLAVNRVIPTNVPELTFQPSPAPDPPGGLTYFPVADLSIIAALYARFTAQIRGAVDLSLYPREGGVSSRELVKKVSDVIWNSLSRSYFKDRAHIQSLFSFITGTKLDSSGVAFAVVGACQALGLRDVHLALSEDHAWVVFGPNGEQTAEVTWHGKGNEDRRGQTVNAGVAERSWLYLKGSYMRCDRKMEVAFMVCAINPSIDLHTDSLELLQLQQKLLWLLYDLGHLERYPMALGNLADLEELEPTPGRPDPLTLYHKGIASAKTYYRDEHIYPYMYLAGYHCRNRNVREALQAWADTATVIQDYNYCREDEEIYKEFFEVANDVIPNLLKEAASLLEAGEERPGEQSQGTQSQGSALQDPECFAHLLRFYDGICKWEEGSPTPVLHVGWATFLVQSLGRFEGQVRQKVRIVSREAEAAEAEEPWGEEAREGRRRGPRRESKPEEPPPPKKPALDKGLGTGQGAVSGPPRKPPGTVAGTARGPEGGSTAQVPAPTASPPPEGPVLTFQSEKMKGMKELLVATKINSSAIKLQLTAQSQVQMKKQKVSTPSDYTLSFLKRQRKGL

SMILES	outcome
Cc1cc(C(=O)NP(=O)(N2CCOCC2)N2CCOCC2)c(C)n1C1CC1	inactive
C[N+](C)(C)CC#CCN1CCCC1=O	inactive
OC12C3C4CC5C6C4C1C6C(C53)N2CCc1cccc(F)c1 (stereo not given)	inactive
CCCCn1c(=O)c(C(=O)Nc2ccsc2C(=O)OC)c(O)c2ccccc21	inactive
CCOC(=O)Cc1csc(NC(=O)c2c(O)c3ccccc3n(CCC(C)C)c2=O)n1	inactive
COc1ccc(C(O)P(=O)(Oc2ccccc2)Oc2ccccc2)cc1 (stereo not given)	inactive
CCCCCn1c(=O)c(C(=O)Nc2nc(CC(=O)OCC)cs2)c(O)c2ccccc21	inactive
CC[C@]12C=CCN3CC[C@@]4(c5ccc(OC)cc5N(C)[C@H]4[C@@](O)(C(=O)OC)[C@@H]1OC(C)=O)C32 (stereo not given in full)	inactive
O=C(Nc1ccc2ccccc2c1)c1nn(C23CC4CC(CC(C4)C2)C3)cc1Br	inactive
O=c1oc2ccccc2c(O)c1C(c1ccccn1)c1c(O)c2ccccc2oc1=O	inactive
COc1cc(/C=N/n2cnnc2)ccc1OC(=O)N(C)C	inactive
C[C@@H]1CC[C@@]2(NC1)O[C@H]1C[C@H]3[C@@H]4CC=C5C[C@@H](O)CC[C@]5(C)[C@H]4CC[C@]3(C)[C@H]1[C@@H]2C	inactive
O=C(O)CN1C(=O)CN=C(c2ccccn2)c2cc(Cl)ccc21	inactive
CCOP(=O)(OCC)C(NC(=O)c1ccccc1C)C(Cl)(Cl)Cl (stereo not given)	inactive
O=C1NC(=O)C(=Cc2ccc3ccccc3c2)C(=O)N1	inactive
